Source: PubChem BioAssay
Only some compounds are listed: those with a hit (about 3.8% of all), similar ones and a draw of the others.
pPAFAH FP inh = pPAFAH enzyme inhibitors, primary screen, biochemical, fluorescence polarization, human. inhibition, % at 3.39 µM. recombinant pPAFAH, FP-rhodamine probe fluorescence polarization. Platelet-activating factor acetylhydrolase (Homo sapiens), Q13093. 1.5% of 330,000 active;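 active means inhibition above the mean inhibition across the screen plus 3 SD, cut at about 25% in these data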;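 further: inhibitors block binding of the rhodamine activity-based probe so polarization drops; 0% = enzyme with DMSO and 100% = wells lacking pPAFAH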
Target sequence (Q13093 whole entry, looked up): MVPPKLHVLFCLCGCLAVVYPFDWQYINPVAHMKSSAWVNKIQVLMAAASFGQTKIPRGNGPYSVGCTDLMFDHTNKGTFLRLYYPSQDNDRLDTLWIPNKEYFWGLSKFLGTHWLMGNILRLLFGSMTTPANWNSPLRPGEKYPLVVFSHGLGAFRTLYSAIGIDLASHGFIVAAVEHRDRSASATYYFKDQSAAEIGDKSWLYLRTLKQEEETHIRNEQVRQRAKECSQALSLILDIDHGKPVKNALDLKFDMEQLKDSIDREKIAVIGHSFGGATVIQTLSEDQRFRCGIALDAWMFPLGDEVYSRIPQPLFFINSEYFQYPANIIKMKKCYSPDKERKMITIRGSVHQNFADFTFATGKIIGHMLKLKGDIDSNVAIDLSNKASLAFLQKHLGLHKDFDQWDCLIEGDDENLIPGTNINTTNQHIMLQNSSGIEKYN
DSG3 Ab inh = inhibitors of pemphigus antibody binding to DSG3, primary screen, biochemical, bead-based, flow cytometry, scFv-GFP; Desmoglein-3 (Homo sapiens), P32926; DSG3-coupled beads, scFv-anti-DSG3-GFP binding; hits give low values; binding (percent of control), % at 10 µM; 0.48% of 310,000 active; AID 588358, 2011;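 active means binding more than 3 SD below its plate's average and above zero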;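 further: hits lower antibody fragment binding to DSG3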
PAFAH1B2 FP inh = PAFAH1B2 enzyme inhibitors, primary screen, biochemical, fluorescence polarization, human; Platelet-activating factor acetylhydrolase IB subunit alpha2 (Homo sapiens), P68402; recombinant PAFAH1B2, FP-rhodamine activity probe; inhibition, % at 3.39 µM; 1.2% of 340,000 active;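 active means inhibition above the mean of all tested compounds plus 3 SD, cut at about 24% in these data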;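 further: 0% = enzyme with DMSO and 100% = wells lacking PAFAH1B2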
PAFAH1B3 FP inh = PAFAH1B3 enzyme inhibitors, primary screen, biochemical, fluorescence polarization, human; Platelet-activating factor acetylhydrolase IB subunit alpha1 (Homo sapiens), Q15102; recombinant PAFAH1B3, FP-rhodamine probe; inhibition, % at 3.39 µM; 0.28% of 340,000 active;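 active means inhibition above the screen-wide average of all tested compounds plus 3 SD, cut at about 25% in these data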;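 further: 0% = enzyme with DMSO only and 100% = wells lacking PAFAH1B3 protein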
PAFAH2 FP inh = PAFAH2 enzyme inhibitors, primary screen, biochemical, fluorescence polarization, human; 0.99% of 340,000 active; inhibition, % at 3.39 µM; Platelet-activating factor acetylhydrolase 2, cytoplasmic (Homo sapiens), Q99487; recombinant PAFAH2, FP-rhodamine activity probe;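 active means inhibition above the mean over all tested compounds plus 3 SD, cut at about 30% in these data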;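 further: inhibitors block probe labeling of enzyme so polarization drops; 0% = enzyme with DMSO and 100% = wells lacking PAFAH2 protein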
PfM18AAP inh = PfM18AAP inhibitors, malaria aminopeptidase, primary screen, biochemical, QFRET, recombinant enzyme; 1.2% of 290,000 active; H-Glu-NHMec fluorogenic cleavage; inhibition, % at 7.35 µM; M18 aspartyl aminopeptidase (Plasmodium falciparum 3D7);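 active means inhibition above the campaign mean inhibition over all tested compounds plus 3 SD, cut at about 28% in these data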;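 further: 0% = plate median of test compound wells and 100% = 2 mM ZnCl2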
* marks the source's active call; other numbers are inactive results; x = no result shown.

SMILES | pPAFAH FP inh | DSG3 Ab inh | PAFAH1B2 FP inh | PAFAH1B3 FP inh | PAFAH2 FP inh | PfM18AAP inh
CC(C)Nc1ncnc2c1cnn2-c1ccccc1 | -7 | 101 | 1 | 7 | 1 | -7
CN1OC(COC(=O)c2ccc(Cl)cc2Cl)CC1c1ccccc1 (centres undefined) | 26* | x | 3 | -3 | 7 | -11
O=C(O)C(Cc1c[nH]c2ccccc12)NS(=O)(=O)c1ccccc1 (centres undefined) | 2 | 106 | 24* | 0 | 2 | 1
COc1cc2nc(CN3CCOCC3)n(CC(=O)NCC(F)(F)F)c(=O)c2cc1OC | 2 | 102 | 1 | 1 | -5 | -11
O=C(CSc1nnnn1-c1cccc(F)c1)Nc1nc2ccccc2s1 | 8 | 11* | -2 | 2 | -5 | 2
O=C(c1ccccc1)N1CCCc2ccccc21 | 4 | 86 | 9 | 6 | -6 | -1
Cc1cc(NC(=O)c2cc(-c3ccncc3)nc3ccccc23)ccc1Br | -8 | 99 | -22 | -19 | -26 | x
O=S(=O)(c1ccc(Cl)cc1)c1cc(O)ccc1O | 6 | 89 | 26* | 6 | 3 | -4
COc1cccc(-c2ccc(NC(=O)C3CCCN(CCCn4nc(C)cc4C)C3)cc2)c1 (centres undefined) | 7 | 108 | 0 | 6 | 11 | 4
COc1ccccc1CNC(=O)COC(=O)c1ccco1 | 0 | 103 | 6 | -7 | 20 | x
Cc1nc(Nc2ccccc2)sc1-c1ccccc1 | 27* | 101 | 7 | 5 | 2 | -5
O=C1C(=O)N(CNc2cccnc2)c2ccccc21 | 4 | 99 | -1 | 7 | 8 | 3
COc1ccc(/C(N)=N/OC(=O)CSc2ccccc2)cc1 | 5 | 105 | 29* | 9 | 8 | -2
Cc1ccccc1-c1nc2sc(-c3ccccc3)cc2c(=O)o1 | 10 | 103 | 0 | -3 | 66* | -1
CC1CN(C(=O)CCC(=O)NCCCN2C(C)CCCC2C)c2ccccc2O1 (centres undefined) | 0 | 99 | 1 | -2 | -5 | 7
NC(=O)c1ccc(Oc2ccc(Cl)c3ccccc23)c([N+](=O)[O-])c1 | 34* | x | 0 | -3 | 1 | -12
COc1ccc(-n2nc(C(=O)NCC(=O)NCCCN3CC(C)CC(C)C3)c3ccccc3c2=O)cc1Cl (centres undefined) | 6 | 108 | -2 | 12 | -3 | -4
Cc1ccc(NS(=O)(=O)c2ccc(NC(=O)c3ccccc3C(=O)O)cc2)cc1C | 26* | 108 | x | x | x | x
CC(=O)NC(c1ccccc1)c1cc([N+](=O)[O-])c2cccnc2c1O (centres undefined) | 13 | 98 | 3 | 8 | 7 | 16
O=S(=O)(Nc1ccccc1Cl)c1ccc(NS(=O)(=O)c2cccs2)cc1 | 26* | 99 | 13 | 11 | 15 | -3
CCC1Oc2ccccc2N(CC(=O)N2CC(C)CC(C)C2)C1=O (centres undefined) | x | 114 | x | x | x | x
Cn1cccc1CC(=O)NNC(=S)Nc1ccc(F)cc1 | 18 | 85 | 13 | -3 | 2 | 12
Cc1oc2cc(Br)c(O)c(Br)c2c1-c1ccccc1 | 17 | 111 | 16 | -4 | 72* | 9
Cc1ccccc1NS(=O)(=O)c1ccc(C(=O)NCC2CCCO2)cc1 (centres undefined) | 25* | 97 | 1 | 1 | -2 | x
Cc1cc(/C=N/n2cnnc2)c(C)n1-c1ccc(OCc2ccccc2F)cc1 | 27* | 103 | 0 | 9 | 1 | 23
SMILES | pPAFAH FP inh | DSG3 Ab inh | PAFAH1B2 FP inh | PAFAH1B3 FP inh | PAFAH2 FP inh | PfM18AAP inh
COc1ccc(C(C(=O)Nc2ccc(C(C)C)cc2)N(C)C(=O)c2ccc(=O)[nH]c2)cc1 (centres undefined) | 7 | x | x | x | x | -3
OC(c1ccccc1)C(NCCNCc1ccccc1)c1ccccc1 (centres undefined) | x | 91 | 3 | 0 | -4 | x
CSc1nc2nccc(-c3ccc(Oc4ccccc4)cc3)n2n1 | 30* | 111 | -2 | 1 | -2 | -11
Cc1nnc(NC(=O)C2COc3ccccc3O2)s1 (centres undefined) | 2 | 101 | -3 | -1 | -11 | -5
COCOCCn1cc(CN2CCS(=O)(=O)N(Cc3ccc(-c4cccc(CO)c4)cc3)C(CC(C)C)C2=O)nn1 (centres undefined) | x | 104 | x | x | x | x
O=C(Cc1ccc2c(c1)OCCO2)N1CCN(c2ccccc2)CC1 | 5 | 111 | -3 | 3 | 2 | 11
O=C(O)c1ccc(NC(=S)NC(=O)c2ccc(-c3ccccc3)cc2)cc1 | 2 | 31* | -5 | 4 | 6 | 2
Clc1ccc(SCCCCn2ccnc2)cc1 | 5 | 109 | 71* | 9 | 2 | 8
